PubChem BioAssay (NCI)
This is part of a sample that, as a whole, favours compounds with a hit. Of some 83,000 tested, about 20% had one in any assay.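 Treatment: one concentration, 48 hours, 96-well format. Scoring: percent growth, with anything below 10 considered active.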 Activity calls are given as the source filed them.

Test system: HL-60(TB) leukemia
Assay: NCI-60 one-dose screen, 48 h (100 = growth as untreated, 0 = no growth, -100 = all killed)
Settings: 10 µM unless noted

Row | SMILES | growth
1 | CCOc1ccc2[nH]c(=O)c(C(c3nnnn3CC3CCCO3)N3CCN(Cc4ccccc4)CC3)cc2c1 (centres undefined) | 149% (inactive)
2 | CNC(=O)c1cccc(NC(=O)c2ccc3c(c2)nnn3/C(C#N)=C/c2ccccn2)c1 | -14.7% (active)
3 | O=C(c1ccc(Cl)cc1)C1[C@H](c2ccc(Br)cc2)[C@@H](c2ccccc2)NC12C(=O)Nc1ccc(Br)cc12 (some centres undefined) | -42.8% (active)
4 | CC(=O)C[n+]1cccc2c3ccccc3ccc21 | 85% (inactive)
5 | COC(=O)c1cccc(Oc2ccc(NC(=O)Nc3cc(C(F)(F)F)ccc3F)cc2)c1 | 78% (inactive)
6 | O=C(c1ccc(Cl)cc1)C1[C@H](c2ccc(Br)cc2)[C@@H](c2ccccc2)NC12C(=O)Nc1ccccc12 (some centres undefined) | -32% (active)
7 | CCCCCCCCCCCCCCCCCCCC(=O)NCCc1c[nH]c2ccc(OC(=O)NOCCOCCOCCOCCOCCOCCOCCOCCOCCOCCOCCOCCOCCOCCOCCOCCOCCOCCOCCOCCOCCOCCOC)cc12 | -38.2% (active)
8 | CN1CCCN(Cc2ccc(C(=O)Nc3cccc(Nc4ccc5cc(O)ccc5n4)c3)cc2C(F)(F)F)CC1 | 73.7% (inactive)
9 | Cn1cc(-c2cc(N)n3nc(-c4cn(C)c5ccccc45)cc3n2)c2cc(Br)ccc21 | -32.3% (active)
10 | O=C(COc1ccc(NC(=O)Nc2ccccc2)cc1)N=Nc1c(O)[nH]c2ccc([N+](=O)[O-])cc12 | 23.4% (inactive)
11 | O=C(Cn1c(/C=C/c2ccc([N+](=O)[O-])cc2)nc2ccccc2c1=O)Nc1ccccc1 | 102% (inactive)
12 | CN1C/C(=C\c2ccc(O)cc2O)c2[o+]c3cc(O)ccc3cc2C1 | 46.8% (inactive)
13 | COc1cccc(-c2ccc(/C=N/NC(=O)c3[nH]c4ccc(Br)cc4c3-c3ccccc3)o2)c1 | -38.4% (active)
14 | CSc1ccccc1NC(=O)c1ccc2nnn(/C(C#N)=C/c3ccccn3)c2c1 | -31.5% (active)
15 | N#CC1=C(c2cccs2)Nc2c(c(-c3ccccc3)nn2-c2ccccc2)C12C(=O)Nc1ccc(Cl)cc12 (centres undefined) | -4.48% (active)
16 | O=C(O)CCCCCCCCCCN1C(=O)/C(=C/c2cnc(-c3ccc(Cl)cc3)s2)SC1=S | 33.7% (inactive)
17 | Cc1ccc(-c2nc(C#N)c(S(=O)(=O)N3CCN(S(C)(=O)=O)CC3)o2)cc1 | 2.43% (active)

Row | SMILES | growth
18 | O=C(/C=C/Nc1ccc(Cl)cc1)c1ccc2c(c1)Nc1ccccc1S2 | 92.7% (inactive)
19 | Cn1cc(-c2cc3nc(-c4cn(C)c5ncc(Br)cc45)cc(N)n3n2)c2cc(F)ccc21 | 1.38% (active)
20 | O=C(NCCCCCCCCCC[P+](c1ccccc1)(c1ccccc1)c1ccccc1)c1ccc(-n2nc(-c3ccccc3O)nc2-c2ccccc2O)cc1 | -29.8% (active)
21 | COc1ccccc1[C@H]1C(C(=O)c2ccc(Cl)cc2)C2(N[C@@H]1c1ccccc1)C(=O)Nc1ccc(Cl)cc12 (some centres undefined) | -25.1% (active)
22 | Cc1cccc(-c2ccccc2Oc2ccc3nnc(Cl)n3n2)c1 | 108% (inactive)
23 | Cc1sc2c(c1C)C(c1ccc(Cl)cc1)=N[C@@H](CC(=O)NCCCCCNC(=O)COc1ccc(C3CCC(=O)NC3=O)cc1)c1nnc(C)n1-2 (some centres undefined) | -16.6% (active)
24 | COc1cc(/C=N/NC(=O)c2ccc3nc(-c4ccc(Cl)cc4)[nH]c3c2)cc(OC)c1OC | 32.1% (inactive)
25 | c1ccc(-c2csc(Nc3cccc(Nc4nc(-c5ccccc5)cs4)c3)n2)cc1 | 65.9% (inactive)
26 | COc1ccc(N=Nc2c(N)nn3c(-c4cc5ccccc5oc4=O)ccnc23)cc1 | 73.9% (inactive)
27 | COc1cccc2nc(Nc3ccc(F)c(NC(=O)c4ccc(CN5CCN(C)CC5)c(C(F)(F)F)c4)c3)ccc12 | -73.1% (active)
28 | O=C(CN1C(=O)/C(=C/c2ccccc2F)SC1=S)N1CCOCC1 | 82.5% (inactive)
29 | Cc1ccc(NC(=O)CN2CCN(c3ncnc4c3cnn4-c3ccccc3)CC2)cc1 | 95.4% (inactive)
30 | Cc1ccc2nc(NC(=O)Nc3cccc(Cl)c3)sc2c1 | 95.7% (inactive)
31 | COc1cc(/C=C/C(=O)c2cnn(-c3cc(=O)[nH]c4ccc(Br)cc34)c2C)cc(OC)c1OC | -19.6% (active)
32 | N/C(=N\c1nc2ccccc2s1)NC(=O)Nc1ccccc1[N+](=O)[O-] | -11.1% (active)
33 | O=c1[nH]n(C(=S)N/N=C/c2ccc(F)cc2)c(=O)c2ccccc12 | 44.7% (inactive)
34 | NC1=NC(c2ccccc2Cl)N=C(Nc2nn[nH]n2)N1 (centres undefined) | 110% (inactive)
